Reference: PubChem BioAssay (NCI)
This is part of a sample that, as a whole, favours compounds with a hit. Of some 79,000 tested, about 15% had one in any assay. Calls of active or inactive are those of the source. No stated cut-off is given here; in the data, active means growth inhibition above about 70%; inactive means the rest.

What was measured:
[1] = NCI Yeast Anticancer Drug Screen. Data for the rad50 strain (AID 155);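 further: 0% = growth of vehicle-only cultures of the same strain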; conditions: S. cerevisiae rad50 strain growth inhibition, stronger effect = higher value
Procedure, shortened: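 Vehicle-treated cultures provide the reference for the growth inhibition reported for compound-exposed, repair-deficient yeast.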

[2] = NCI Yeast Anticancer Drug Screen. Data for the mec2-1 strain (AID 157); conditions: S. cerevisiae mec2-1 strain, stronger effect = higher value
Procedure, shortened: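 Compounds were applied to mec2-1 yeast cells. Their growth was then compared with that of vehicle-treated cultures to give growth inhibition.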

[3] = NCI Yeast Anticancer Drug Screen. Data for the sgs1 mgt1 strain (AID 161);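 further: 0% = growth of cultures given vehicle only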; conditions: S. cerevisiae sgs1 mgt1 strain, stronger effect = higher value
Procedure, shortened: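 Yeast cells carrying a defined DNA-repair defect were exposed to test compounds. Growth inhibition was measured relative to vehicle-treated controls.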

[4] = NCI Yeast Anticancer Drug Screen. Data for the cln2 rad14 strain (AID 165);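 further: 0% = growth equal to vehicle treated cultures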; conditions: S. cerevisiae cln2 rad14 strain, stronger effect = higher value
Procedure, shortened: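 Strain: cln2 rad14 yeast, altered in cell cycle control and DNA damage repair. Read-out: growth inhibition vs vehicle.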

[5] = NCI Yeast Anticancer Drug Screen. Data for the bub3 strain (AID 167); conditions: S. cerevisiae bub3 mutant strain, stronger effect = higher value
Procedure, shortened: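 Mutant yeast screening strain plus compound; vehicle-treated cultures serve as the 0% inhibition reference.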

[6] = NCI Yeast Anticancer Drug Screen. Data for the mlh1 rad18 strain (AID 175); conditions: S. cerevisiae mlh1 rad18 strain growth inhibition, stronger effect = higher value
Procedure, shortened: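 A repair-deficient yeast strain is exposed to test compound, and growth is scored relative to vehicle-treated controls.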

[7] = at 5.0 µM (retest, dose inferred, filed as 0.5)
[8] = at 50.0 µM (retest, dose inferred, filed as 5.0)

Row | SMILES | growth inhibition [1, 7] | growth inhibition [1, 8] | growth inhibition ([1]; at 50.0 µM) | growth inhibition [2, 7] | growth inhibition [2, 8] | growth inhibition ([2]; at 50.0 µM) | growth inhibition [3, 7] | growth inhibition [3, 8] | growth inhibition ([3]; at 50.0 µM) | growth inhibition [4, 7] | growth inhibition [4, 8] | growth inhibition ([4]; at 50.0 µM) | growth inhibition [5, 7] | growth inhibition [5, 8] | growth inhibition ([5]; at 50.0 µM) | growth inhibition [6, 7] | growth inhibition [6, 8] | growth inhibition ([6]; at 50.0 µM)
1 | Cc1ccc(O)c(-c2cscn2)c1 | 49% (inactive) | 68% (inactive) | 62.6% (inactive) | 39% (inactive) | 60% (inactive) | 6.95% (inactive) | 15% (inactive) | 22% (inactive) | 55.5% (inactive) | 65% (inactive) | 72% (active) | 31.5% (inactive) | 46% (inactive) | 50% (inactive) | 48.5% (inactive) | 47% (inactive) | 59% (inactive) | 85.7% (active)
2 | CCc1cc(C)cc(NC(=O)OC2CCCCC2C)c1 (centres undefined) | 42% (inactive) | 66% (inactive) | 90.2% (active) | 35% (inactive) | 49% (inactive) | 91% (active) | 35% (inactive) | 92% (active) | 91.2% (active) | 20% (inactive) | 69% (inactive) | 89.1% (active) | 37% (inactive) | 85% (active) | 91.3% (active) | 38% (inactive) | 72% (active) | 90.4% (active)
3 | N#Cc1ccc(Cl)cc1[N+](=O)[O-] | 31% (inactive) | 97% (active) | 90.3% (active) | 15% (inactive) | 98% (active) | 92% (active) | 36% (inactive) | 96% (active) | 90.8% (active) | 38% (inactive) | 96% (active) | 91% (active) | 52% (inactive) | 97% (active) | 90.2% (active) | 42% (inactive) | 96% (active) | 90.4% (active)
4 | O=C(O)C(O)Cc1ccc(O)cc1 (centres undefined) | -150% (inactive) | -144% (inactive) | -3.2% (inactive) | -46% (inactive) | -51% (inactive) | 1.1% (inactive) | -61% (inactive) | -61% (inactive) | 3.7% (inactive) | -62% (inactive) | -69% (inactive) | 39.2% (inactive) | -70% (inactive) | -86% (inactive) | -13.3% (inactive) | -140% (inactive) | -122% (inactive) | -6.4% (inactive)
5 | CN(C(=O)c1ccc(Cl)cc1)C(=S)N1CCN(c2ccccc2)CC1 | -11% (inactive) | 72% (active) | 80.3% (active) | -5% (inactive) | 80% (active) | 74.1% (active) | -16% (inactive) | 82% (active) | 79% (active) | 3% (inactive) | 41% (inactive) | 61.2% (inactive) | 1% (inactive) | 88% (active) | 63.5% (inactive) | -10% (inactive) | 89% (active) | 72.5% (active)
6 | C[N+](C)(CCCCCCOc1c(Br)cc(Br)cc1Br)Cc1ccc(Br)o1 | 71% (active) | 99% (active) | 99.5% (active) | 38% (inactive) | 100% (active) | 99.8% (active) | 84% (active) | 100% (active) | 99.8% (active) | 40% (inactive) | 99% (active) | 99.2% (active) | 61% (inactive) | 99% (active) | 99.8% (active) | 83% (active) | 99% (active) | 99.7% (active)
7 | CN(C)C1CCC2C(=C1OC(=O)c1ccccc1)C=Cc1ccccc12 (centres undefined) | -1% (inactive) | 11% (inactive) | 25% (inactive) | 2% (inactive) | 16% (inactive) | 13.4% (inactive) | 13% (inactive) | 38% (inactive) | 31.9% (inactive) | 4% (inactive) | 7% (inactive) | -1.4% (inactive) | 0% (inactive) | 12% (inactive) | 22.9% (inactive) | 21% (inactive) | 53% (inactive) | 67.5% (inactive)
8 | Cc1cc(C)c(Cc2cc(C(C)(C)C)cc(C)c2O)cc1Cc1cc(C(C)(C)C)cc(C)c1O | -2% (inactive) | 10% (inactive) | 51.4% (inactive) | -5% (inactive) | 24% (inactive) | 49.4% (inactive) | 2% (inactive) | 27% (inactive) | 63.6% (inactive) | -16% (inactive) | 19% (inactive) | 69.3% (inactive) | -4% (inactive) | 26% (inactive) | 49.9% (inactive) | 2% (inactive) | 33% (inactive) | 71% (active)
9 | C1CCC(CC[N+]23CC[N+](CCC4CCCC4)(CC2)C3)C1 | 1% (inactive) | 33% (inactive) | 62.3% (inactive) | -8% (inactive) | 34% (inactive) | -14.4% (inactive) | 12% (inactive) | 72% (active) | 45.3% (inactive) | 2% (inactive) | 15% (inactive) | -8.6% (inactive) | 2% (inactive) | 25% (inactive) | 11.6% (inactive) | 24% (inactive) | 59% (inactive) | 40% (inactive)
10 | Cc1cc(C(=O)c2ccccc2)ccc1O | 2% (inactive) | 33% (inactive) | 48% (inactive) | -6% (inactive) | 36% (inactive) | 36.9% (inactive) | 3% (inactive) | 47% (inactive) | 46.6% (inactive) | -7% (inactive) | -16% (inactive) | -8.4% (inactive) | -3% (inactive) | 3% (inactive) | 48.7% (inactive) | -2% (inactive) | 36% (inactive) | 70.1% (active)
11 | c1ccc2cc3nc4ccccc4nc3cc2c1 | 44% (inactive) | 82% (active) | 87.9% (active) | 21% (inactive) | 38% (inactive) | 51.4% (inactive) | 13% (inactive) | 22% (inactive) | 20.9% (inactive) | 15% (inactive) | 38% (inactive) | 70.1% (active) | 42% (inactive) | 57% (inactive) | 68.3% (inactive) | 25% (inactive) | 58% (inactive) | 73% (active)
12 | CN(Cc1ccccc1)CC(O)c1ccc(/C=C/c2ccc(Cl)cc2)cc1 (centres undefined) | 55% (inactive) | 66% (inactive) | 86.1% (active) | 38% (inactive) | 66% (inactive) | 65.5% (inactive) | 87% (active) | 92% (active) | 95.9% (active) | 52% (inactive) | 64% (inactive) | 87.6% (active) | 68% (inactive) | 82% (active) | 69.6% (inactive) | 56% (inactive) | 73% (active) | 86.2% (active)
13 | C=C(CN(C)C)C(=O)c1ccc(Oc2ccccc2)cc1 | 99% (active) | 100% (active) | 99.2% (active) | 99% (active) | 100% (active) | 99.4% (active) | 99% (active) | 100% (active) | 59.5% (inactive) | 71% (active) | 99% (active) | 99.4% (active) | 99% (active) | 100% (active) | 98.8% (active) | 98% (active) | 100% (active) | 99.5% (active)
14 | Nc1ccc(-c2ccc(Cl)cc2)cc1 | 0% (inactive) | 96% (active) | 96.7% (active) | -2% (inactive) | 61% (inactive) | 78.7% (active) | -1% (inactive) | 78% (active) | 94.5% (active) | -6% (inactive) | 93% (active) | 92.2% (active) | 4% (inactive) | 61% (inactive) | 96.9% (active) | -1% (inactive) | 95% (active) | 93.3% (active)
15 | OCCSC(=S)Nc1ccc(Cl)c(Cl)c1 | 47% (inactive) | 99% (active) | 99.6% (active) | 10% (inactive) | 100% (active) | 99.7% (active) | 78% (active) | 100% (active) | 99.8% (active) | 0% (inactive) | 99% (active) | 99.5% (active) | 44% (inactive) | 99% (active) | 99.8% (active) | 85% (active) | 99% (active) | 99.5% (active)
16 | C1=c2ccccc2=C2C(=C(c3ccccc3)C(c3ccccc3)=NN2c2ccccc2)S1 | -25% (inactive) | -9% (inactive) | -14.2% (inactive) | 0% (inactive) | -17% (inactive) | -18.6% (inactive) | -13% (inactive) | -22% (inactive) | -18.8% (inactive) | -22% (inactive) | -13% (inactive) | 5.9% (inactive) | -4% (inactive) | 2% (inactive) | -5.35% (inactive) | -1% (inactive) | -32% (inactive) | -2.55% (inactive)
17 | O=C1C(=O)C(Br)(c2ccccc2)C(=O)C1c1ccccc1 (centres undefined) | -16% (inactive) | 4% (inactive) | 52.5% (inactive) | -22% (inactive) | 2% (inactive) | 71.4% (active) | -19% (inactive) | 8% (inactive) | 13.2% (inactive) | -2% (inactive) | 72% (active) | 93.8% (active) | 85% (active) | 97% (active) | 97.7% (active) | 7% (inactive) | 20% (inactive) | 97.7% (active)
18 | Clc1ccc(C2=CC(c3ccccc3)N3C(=N[C@H]4CCCC[C@@H]43)N2)cc1 (some centres undefined) | 8% (inactive) | 6% (inactive) | 55.4% (inactive) | 4% (inactive) | 4% (inactive) | 54.2% (inactive) | 6% (inactive) | 17% (inactive) | 79.2% (active) | 11% (inactive) | 33% (inactive) | 32.2% (inactive) | 14% (inactive) | 19% (inactive) | 84.8% (active) | 6% (inactive) | 11% (inactive) | 91.8% (active)
